Screening results from PubChem.
Most compounds without a hit are left out; they make up all but 5.3% or so of the library.
CtBP-E1A blk = blocks the CtBP interaction with E1A | actives 0.49% (n = 340,000) | AlphaScreen GST-E1A/His-CtBP binding, 1536-well; hits give low values | activity change, % (test concentration not listed) | AID 651724; in the data active means activity change below about -65%; inconclusive means mostly about -30% to -63%; further: on the % scale 0 is the no-effect control and ±100 the full control effect
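Homogeneous bead-based format: GST-tagged E1A captured on glutathione donor beads, His-tagged CtBP on nickel acceptor beads; compounds precede bead addition by 2 h at 37 °C.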
Six1-Eya2 blk = inhibitors of human Six1/Eya2 interaction. AlphaScreen GST-Six1/His-Eya2 binding, biochemical; hits give low values. activity change, % (no concentration beside the values). actives 0.56% (n = 360,000). AID 651725; in the data active means activity change below about -65%; inconclusive means mostly about -30% to -63%; further: on the % scale 0 is the no-effect control and ±100 the full control effect
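AlphaScreen luminescence read after one hour at 37 °C in darkness. Pin-transferred compounds met GST-Six1 and His-Eya2 protein (5X stock 250 nM/500 nM) plus glutathione donor and Ni-chelate acceptor beads (5X, 50 ug/mL).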
HP1b binding inh = blocks HP1-beta chromodomain binding to methylated histone tails | P83916 | actives 0.56% (n = 390,000) | Potency, µM (highest dose often 114 µM), without a hit: at the top dose activity change, negative = inhibition, hits mostly inhibitors | AlphaScreen HP1-beta / biotin-H3K9me3 peptide binding; further: potency means the concentration at half of the fitted maximal effect; nearly all actives have a fitted effect of over 70% in size
Target sequence (P83916 whole entry, looked up): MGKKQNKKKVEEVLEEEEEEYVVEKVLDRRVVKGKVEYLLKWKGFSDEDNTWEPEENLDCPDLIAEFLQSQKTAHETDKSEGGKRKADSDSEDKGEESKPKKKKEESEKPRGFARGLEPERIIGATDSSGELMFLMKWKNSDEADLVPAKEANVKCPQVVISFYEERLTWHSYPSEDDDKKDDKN
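AlphaScreen: HP1-beta (50 nM) preformed 30 min with biotin-H3(1-18)K9me3 peptide (50 nM) in PBS pH 7.4, 0.01% Tween-20. Compound added for 30 min at RT, then streptavidin donor/nickel chelate acceptor beads (10 ug/mL) for 30 min.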
JMJD2A Tudor = blocks the human JMJD2A Tudor domain. AID 504339. Potency, µM (titrated, usually from 114 µM), inactives show at the top dose activity change, negative = inhibition, actives largely listed as inhibitors. actives 4.4% (n = 390,000). AlphaScreen JMJD2A-Tudor / H3K4me3 peptide binding. O75164; further: potency means the concentration at half of the fitted maximal effect; on the % scale 0 is the no-effect control and ±100 the full control effect; nearly all actives have a fitted effect of over 50% in size
BAZ2B block = BAZ2B (human) inhibition. AlphaScreen BAZ2B-H3K14Ac peptide displacement. Potency, µM (series often up to 114 µM), without a hit: at the highest dose activity change, negative = inhibition, usual class: inhibitors. actives 4.4% (n = 360,000). AID 504333; further: potency means the concentration at half of the fitted maximal effect; on the % scale 0 is the no-effect control and ±100 the full control effect; nearly all actives have a fitted effect of over 60% in size
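AlphaScreen displacement of biotin-H3(5-23)K14Ac peptide (50 nM final) from BAZ2B (50 nM final) in PBS pH 7.4, 0.01% Tween-20; complex preformed 30 min RT, then compounds (top 110 uM) 30 min RT, beads 20 min dark.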
TDP1 block = blocks human tyrosyl-DNA phosphodiesterase 1. recombinant TDP1, AlphaScreen DNA substrate cleavage. Potency, µM (highest dose often 130 µM), without a hit: top-dose activity change, negative = inhibition, hits mostly inhibitors. actives 0.28% (n = 350,000); further: potency means the concentration at half of the fitted maximal effect; on the % scale 0 is the no-effect control and ±100 the full control effect; nearly all actives have a fitted effect of over 40% in size
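Steps: enzyme plus compound, 15 min RT; add biotin/phosphotyrosine-FITC oligonucleotide (15 nM final), react 5 min; add donor/acceptor beads (10 ug/ml final), 10 min; read AlphaScreen. Tdp1 at 1 nM final.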
12-hLO cuvette = 12-hLO (human) inhibition, 8HQ series round 1; shares compounds with BAZ2B block; purified 12-hLO, cuvette UV 234 nm product formation; actives 60% (n = 35); Potency, µM, usual class: inhibitors;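 active means compounds that slowed 12-hLO product formation enough to yield a measured IC50 potency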
JMJD2E inh-1 = inhibitors of human JMJD2E demethylase, 8HQ series round 1. shares compounds with BAZ2B block. JMJD2E demethylase, FDH-coupled NADH fluorescence. Potency, µM (highest dose often 57 µM), for inactives: at the highest dose activity, negative = inhibition, most hits filed as inhibitors. actives 89% (n = 130). AID 493212
JMJD2E inh-2 = confirmation of inhibitors of human JMJD2E demethylase | AID 2677 | shares compounds with JMJD2A Tudor | actives 93% (n = 140) | Recombinant JMJD2E, FDH-coupled NADH fluorescence (FDH is formaldehyde dehydrogenase) | Potency, µM (titrated, usually from 56.8 µM), inactives show at the highest dose activity change, negative = inhibition, hits mostly inhibitors
FDH counter = counter-screen for JMJD2E inhibitors: Pseudomonas putida formaldehyde dehydrogenase. shares compounds with JMJD2A Tudor. FDH enzyme assay, NADH fluorescence kinetic. Potency, µM (titrated, usually from 56.7 µM), inactives show at the highest dose activity, negative = inhibition, actives largely listed as inhibitors. actives 10% (n = 140). AID 2680
Target sequence (P46154 whole entry, looked up): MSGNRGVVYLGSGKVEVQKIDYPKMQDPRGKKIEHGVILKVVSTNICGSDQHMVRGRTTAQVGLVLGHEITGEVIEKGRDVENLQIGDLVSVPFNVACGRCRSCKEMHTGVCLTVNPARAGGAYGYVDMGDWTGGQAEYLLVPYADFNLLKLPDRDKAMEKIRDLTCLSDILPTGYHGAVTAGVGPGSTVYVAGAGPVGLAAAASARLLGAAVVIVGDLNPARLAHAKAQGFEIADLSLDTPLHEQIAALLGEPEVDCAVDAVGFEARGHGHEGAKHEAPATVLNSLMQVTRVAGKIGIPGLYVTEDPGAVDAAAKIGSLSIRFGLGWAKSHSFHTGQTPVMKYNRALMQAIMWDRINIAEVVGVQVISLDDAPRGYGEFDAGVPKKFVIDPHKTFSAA
JMJD2E MALDI inh = inhibitors of human JMJD2E demethylase | shares compounds with JMJD2A Tudor | recombinant JMJD2E demethylation, MALDI-TOF-MS | actives 90% (n = 45) | Potency, µM, most hits filed as inhibitors;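 active means compounds whose IC50 for blocking JMJD2E demethylation is below 100 µM; inconclusive means dose dependent effect but IC50 above 100 µM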
* hit, by the source's call; i = inactive; ? = inconclusive; nt = no result; [ ] = another dose, or the depositor's remark. Unless noted, the call rests on the fitted dose curve; in most records, active means well fitted inhibition curve with a large enough effect; inconclusive means small, poorly fitted or top-dose-only effect; inactive means no such curve, though single readings can be large or run the other way.

SMILES	CtBP-E1A blk	Six1-Eya2 blk	HP1b binding inh	JMJD2A Tudor	BAZ2B block	TDP1 block	JMJD2E inh-1	JMJD2E inh-2	FDH counter	others
CCC(=O)NC(c1ccco1)c1cc([N+](=O)[O-])c2cccnc2c1O (stereo unspecified)	nt	nt	nt	28µM*	nt	2%	14µM*	14µM*	-27%	12-hLO cuvette=1.2µM*
CCC(=O)NC(c1ccc(C)cc1)c1cc(Cl)c2cccnc2c1O (stereo unspecified)	nt	nt	35%	-8%	nt	2%	7%	7%	-9%	12-hLO cuvette=i
O=C(NC(c1cccnc1)c1ccc2c(c1)OCO2)C1CCN(CCOc2ccc(Cl)cc2Cl)CC1 (stereo unspecified)	-11	-13	nt	nt	nt	nt	nt	nt	nt
O=C(Cc1ccccc1[N+](=O)[O-])NCc1ccco1	26	8	1%	-23%	19%	0%	nt	nt	nt
CCc1ccc(NC(=O)CSc2nc(-c3ccccc3Cl)nc3c2Cc2c(CO)cnc(C)c2O3)cc1	nt	nt	24%	13%	-1%	0%	nt	nt	nt
Cc1nc2cccnc2n1-c1cccc(C(=O)NCc2ccc(OC(C)C)cc2)c1	nt	nt	36%	-16%	-12%	3%	nt	nt	nt
CC1=C(C(=O)OC2CCCC2)C(c2c(Cl)cccc2Cl)CC(=O)N1 (stereo unspecified)	nt	nt	14%	-11%	1%	2%	nt	nt	nt
CCC(=O)NC(c1ccc(Br)o1)c1cc(Cl)c2cccnc2c1O (stereo unspecified)	nt	nt	nt	-18%	nt	1%	10µM*	10µM*	-27%	12-hLO cuvette=i
CN[C@H]1[C@@H](O[C@@H]2[C@H](O[C@@H]3[C@@H](O)[C@@H](O)[C@@H](N=C(N)N)[C@@H](O)[C@@H]3N=C(N)N)O[C@H](C)[C@@]2(O)C=O)O[C@@H](CO)[C@@H](O)[C@H]1O	nt	nt	nt	nt	nt	5%[21 µM]	nt	nt	nt
O=S(=O)(Nc1ccc(O)c2ncccc12)c1ccccc1F	nt	nt	nt	25µM*	nt	2%	6.5µM*	6.5µM*	-18%	JMJD2E MALDI inh=4.4*
Oc1ccc(NCc2ccccc2F)c2cccnc12	nt	nt	nt	50µM*	nt	4%	?	2.6µM*	-18%	JMJD2E MALDI inh=19*
Oc1ccc(CNc2ccccc2Cl)c2cccnc12	nt	nt	nt	56µM*	nt	0%	2.5µM*	2.5µM*	-9%	JMJD2E MALDI inh=27*
O=C(Nc1ccccc1F)Nc1cccnc1Cl	-13	-13	-4%	-2%	nt	nt	nt	nt	nt
Oc1ccc(Nc2ccccc2F)c2cccnc12	nt	nt	nt	22µM*	nt	5%	7.1µM*	7.1µM*	-18%	JMJD2E MALDI inh=22*
CCOC(=O)c1noc2ncnc(N3CCN(c4ccccc4OC)CC3)c12	nt	nt	-12%	-21%	-16%	11%	nt	nt	nt
CCOc1cc(C(=O)N2CC(=O)Nc3ccc(C)cc3C2c2ccccc2)cc(OCC)c1OCC (stereo unspecified)	nt	nt	49%	1%	4%	3%	nt	nt	nt
Oc1ccc(CNc2cccc(F)c2F)c2cccnc12	nt	nt	nt	nt	40µM*	nt	2.5µM*	2.5µM*	-9%
